Experimental data: PubChem BioAssay (Tox21)
Where “and” joins values, the source holds several entries; their conditions need not be identical. Identical values can stand only once. Results filed as inconclusive are left out. The source holds several records for some structures; these can differ, active in one and inactive in another. Calls of active or inactive are those of the source. Calls follow the shape of the dose curve; as a rule, active = well fitted curve in the direction sought with a large enough effect in the repeat runs; inconclusive = weak or mixed curves; inactive = no such curve, though single readings can be large; an effect the other way counts as inactive or inconclusive.

Assays:
[1] = qHTS RealTime-Glo MT Cell Viability Assay in HEK293 cells - 16 hour (AID 1224872); also: top concentration of the series differs between compounds; nearly all actives have a fitted effect of over 50% in size
Procedure, shortened: (§1)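 HEK293 cells seeded with NanoLuc/prosubstrate reagent, rested 5 h at 37 C, then dosed and kept at 37 C up to 40 h. Nonlytic real-time luminescence from viable cells read at 0, 8, 16, 24, 32 and 40 h.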

[2] = qHTS RealTime-Glo MT Cell Viability Assay in HepG2 cells - 8 hour (AID 1224873); also: nearly all actives have a fitted effect of over 55% in size
Procedure, shortened: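 HepG2 cells mixed with RealTime-Glo MT reagents (NanoLuc plus cell-permeant prosubstrate) were seeded at 600 cells/well, incubated 5 h at 37 C/5% CO2, then pinned with compounds in DMSO; nonlytic luminescence tracked viability during 40 h treatment.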

[3] = qHTS RealTime-Glo MT Cell Viability Assay in HEK293 cells - 40 hour (AID 1224874); details: RealTime-Glo luminescence; max response: stronger effect = lower value; also: nearly all actives have a fitted effect of over 50% in size; also: potency is read from the fitted curve at half-maximal effect
Procedure, shortened: (§2)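 Luminescence readout at each listed time point; HEK293, 600 cells/well, RealTime-Glo MT reagent added with cells; compounds pinned (23 nL in DMSO) after 5 h at 37 C; continuous culture at 37 C.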

[4] = A CellTox Green Cytotoxicity Assay to monitor cytotoxicity in HEK293 cells - 24 hour (AID 1224875); also: series mostly up to about 77 µM; nearly all actives have a fitted effect of over 45% in size
Procedure, shortened: (§3)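 Read-out: fluorescence of a cell-impermeant cyanine dye staining DNA of dead cells, proportional to cytotoxicity. HEK293, 600 cells/well with reagent, compound (23 nL DMSO) added after 5 h; reads at 0, 8, 16, 24, 32, 40 h.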

[5] = A CellTox Green Cytotoxicity Assay to monitor cytotoxicity in HepG2 cells - 16 hour (AID 1224876); also: nearly all actives have a fitted effect of over 45% in size
Procedure, shortened: (§4)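 HepG2, 600 cells/well premixed w/ CellTox Green; 5 h settle, 37 C/5% CO2; pintool cpd add (DMSO); 37 C, 40 h; fluorescence read at 0, 8, 16, 24, 32, 40 h.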

[6] = qHTS RealTime-Glo MT Cell Viability Assay in HepG2 cells - 32 hour (AID 1224877); also: nearly all actives have a fitted effect of over 55% in size
Procedure, shortened: (§5)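 HepG2 cells (600/well) were dispensed with RealTime-Glo reagents, incubated 5 h at 37 °C, then treated with compounds in DMSO for up to 40 h. Nonlytic NanoLuc luminescence reflecting viable cells was read at each stated time point.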

[7] = A CellTox Green Cytotoxicity Assay to monitor cytotoxicity in HepG2 cells - 24 hour (AID 1224878); also: nearly all actives have a fitted effect of over 45% in size
Procedure, shortened: as §4

[8] = A CellTox Green Cytotoxicity Assay to monitor cytotoxicity in HepG2 cells - 40 hour (AID 1224879); also: nearly all actives have a fitted effect of over 40% in size
Procedure, shortened: as §4

[9] = qHTS RealTime-Glo MT Cell Viability Assay in HEK293 cells - 0 hour (AID 1224880); also: top concentration of the series differs between compounds; nearly all actives have a fitted effect of over 45% in size
Procedure, shortened: as §2

[10] = A CellTox Green Cytotoxicity Assay to monitor cytotoxicity in HEK293 cells - 32 hour (AID 1224881); also: nearly all actives have a fitted effect of over 40% in size
Procedure, shortened: as §3

[11] = A CellTox Green Cytotoxicity Assay to monitor cytotoxicity in HepG2 cells - 0 hour (AID 1224882); also: nearly all actives have a fitted effect of over 35% in size
Procedure, shortened: as §4

[12] = A CellTox Green Cytotoxicity Assay to monitor cytotoxicity in HepG2 cells - 32 hour (AID 1224883); also: nearly all actives have a fitted effect of over 50% in size
Procedure, shortened: as §4

[13] = A CellTox Green Cytotoxicity Assay to monitor cytotoxicity in HEK293 cells - 8 hour (AID 1224884); also: nearly all actives have a fitted effect of over 35% in size
Procedure, shortened: as §3

[14] = qHTS RealTime-Glo MT Cell Viability Assay in HepG2 cells - 16 hour (AID 1224885); also: nearly all actives have a fitted effect of over 50% in size
Procedure, shortened: as §5

[15] = qHTS RealTime-Glo MT Cell Viability Assay in HEK293 cells - 24 hour (AID 1224886)
Procedure, shortened: as §1

[16] = qHTS RealTime-Glo MT Cell Viability Assay in HEK293 cells - 8 hour (AID 1224887)
Procedure, shortened: as §2

[17] = A CellTox Green Cytotoxicity Assay to monitor cytotoxicity in HEK293 cells - 16 hour (AID 1224888); also: nearly all actives have a fitted effect of over 35% in size
Procedure, shortened: as §3

[18] = A CellTox Green Cytotoxicity Assay to monitor cytotoxicity in HepG2 cells - 8 hour (AID 1224890); also: nearly all actives have a fitted effect of over 45% in size
Procedure, shortened: as §4

[19] = qHTS assay to identify small molecule antagonists of the estrogen receptor alpha (ER-alpha) signaling pathway using the BG1 cell line in the presence of 0.1 nM 17-beta-estradiol - cell viability counter screen (AID 1259241); also: nearly all actives have a fitted effect of over 40% in size
Procedure, shortened: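 CellTiter-Fluor read (30 min, 37C) on ER-alpha/ERE-luc VM7Luc4E2 cells; 22 hr compound treatment; agonist 0.1 nM E2 final; same-well multiplex.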

[20] = qHTS RealTime-Glo MT Cell Viability Assay in HepG2 cells - 0 hour (AID 1224889); also: nearly all actives have a fitted effect of over 50% in size
Procedure, shortened: as §5
% is scaled to controls: 0 for no effect and ±100 for the full control effect.

CS(=O)(=O)c1ccc([C@@H](O)[C@@H](CO)NC(=O)C(Cl)Cl)cc1
inactive: Potency [1] | Potency [2] | max response [3] 13.1% and 7.93% | Potency [4] | Potency [5] | Potency [6] | Potency [7] | Potency [8] | Potency [9] | Potency [10] | Potency [11] | Potency [12] | Potency [13] | Potency [14] | Potency [15] | Potency [16] | Potency [17] | Potency [18] | Potency [19]

CCCCC/C=C\C/C=C\CCCCCCCC(=O)OC
inactive: Potency [1] | Potency [2] | max response [3] 3.92% and -0.83% | Potency [4] | Potency [5] | Potency [6] | Potency [7] | Potency [9] | Potency [10] | Potency [11] | Potency [12] | Potency [13] | Potency [14] | Potency [15] | Potency [16] | Potency [17] | Potency [20] | Potency [18] | Potency [19]

O=S(=O)(Oc1ccc(Cl)cc1Cl)c1ccccc1
active: Potency [3] 14 µM
inactive: Potency [1] | Potency [2] | max response [3] -21.1% | Potency [4] | Potency [6] | Potency [7] | Potency [8] | Potency [9] | Potency [10] | Potency [11] | Potency [12] | Potency [13] | Potency [14] | Potency [15] | Potency [16] | Potency [17] | Potency [18] | Potency [19]

OCC1CCCO1 (centres undefined)
inactive: Potency [1] | Potency [2] | max response [3] 1.79% and -10.7% | Potency [4] | Potency [5] | Potency [6] | Potency [7] | Potency [8] | Potency [9] | Potency [10] | Potency [11] | Potency [12] | Potency [13] | Potency [14] | Potency [15] | Potency [16] | Potency [17] | Potency [20] | Potency [18] | Potency [19]

Cc1ccc(C)c(C)c1
inactive: Potency [1] | Potency [2] | max response [3] 7.97% and 2.35% | Potency [4] | Potency [5] | Potency [6] | Potency [7] | Potency [8] | Potency [9] | Potency [10] | Potency [11] | Potency [12] | Potency [13] | Potency [14] | Potency [15] | Potency [16] | Potency [17] | Potency [18] | Potency [19]

CCCCCC/C=C/CCCCCCCC(=O)O
inactive: Potency [1] | Potency [2] | max response [3] 2.68% and -1.87% | Potency [4] | Potency [5] | Potency [6] | Potency [7] | Potency [9] | Potency [10] | Potency [11] | Potency [12] | Potency [13] | Potency [14] | Potency [15] | Potency [16] | Potency [17] | Potency [18] | Potency [19]

CC1CC(OC(=O)c2ccccc2O)CC(C)(C)C1 (centres undefined)
inactive: Potency [1] | Potency [2] | max response [3] -10.4% and -7.39% and -13.1% | Potency [4] | Potency [5] | Potency [6] | Potency [7] | Potency [9] | Potency [10] | Potency [11] | Potency [12] | Potency [13] | Potency [14] | Potency [15] | Potency [16] | Potency [17] | Potency [20] | Potency [18] | Potency [19]

CCCCNC(N)=O
inactive: Potency [1] | Potency [2] | max response [3] 5.63% and 4.35% | Potency [4] | Potency [5] | Potency [6] | Potency [7] | Potency [8] | Potency [9] | Potency [10] | Potency [11] | Potency [12] | Potency [13] | Potency [14] | Potency [15] | Potency [16] | Potency [17] | Potency [18] | Potency [19]

OC[C@@H](O)[C@@H](O)[C@H](O)[C@@H](O)CO
inactive: Potency [1] | Potency [2] | max response [3] -13% and 0.936% | Potency [4] | Potency [5] | Potency [6] | Potency [7] | Potency [8] | Potency [9] | Potency [10] | Potency [11] | Potency [12] | Potency [13] | Potency [14] | Potency [15] | Potency [16] | Potency [17] | Potency [20] | Potency [18] | Potency [19]

Cc1cc(=O)[nH]c(C(C)C)n1
inactive: Potency [1] | Potency [2] | max response [3] 1.9% and -0.481% | Potency [4] | Potency [5] | Potency [6] | Potency [7] | Potency [9] | Potency [10] | Potency [11] | Potency [12] | Potency [13] | Potency [14] | Potency [15] | Potency [16] | Potency [17] | Potency [20] | Potency [18] | Potency [19]

Clc1ccc(Cl)c(Cl)c1Cl
inactive: Potency [1] | Potency [2] | max response [3] 0.667% and -4.21% | Potency [4] | Potency [5] | Potency [6] | Potency [7] | Potency [8] | Potency [9] | Potency [10] | Potency [11] | Potency [12] | Potency [13] | Potency [14] | Potency [15] | Potency [16] | Potency [17] | Potency [20] | Potency [18] | Potency [19]

CC(C)(N=C=O)c1cccc(C(C)(C)N=C=O)c1
inactive: Potency [1] | Potency [2] | max response [3] 0.966% | Potency [4] | Potency [5] | Potency [6] | Potency [7] | Potency [8] | Potency [9] | Potency [10] | Potency [11] | Potency [12] | Potency [13] | Potency [14] | Potency [15] | Potency [16] | Potency [17] | Potency [20] | Potency [18] | Potency [19]

Cc1cc(NS(=O)(=O)c2ccc(N)cc2)no1
inactive: Potency [1] | Potency [2] | Potency [4] | Potency [5] | Potency [6] | Potency [7] | Potency [9] | Potency [10] | Potency [11] | Potency [12] | Potency [13] | Potency [14] | Potency [15] | Potency [16] | Potency [17] | Potency [20] | Potency [18] | Potency [19]
